The values below come from PubChem BioAssay.

Assay [1] in a line: Her2 expression decrease, cell viability multiplex – SKBR3 breast tumor cells, AlphaScreen, ATP viability, primary screen (AID 461;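 active means Her2 level under about 52% in both replicate screens, with viability over 70% of control, limit read from the data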;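 on Her2 level: lower value means less Her2 protein in the cells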;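 on viability: percent of carrier control wells set as 100% viability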). The following applies: SKBR3 Her2 protein level, 18-24 h, measured here: SKBR3 viability, ATP luminescence, at 10 µM.
The target of assay [2] is Receptor tyrosine-protein kinase erbB-2 (Homo sapiens) (UniProt P04626). The description is as above. As to conditions: 18-24 h, at 10 µM, stronger effect = lower value.
Assay [3] in a line: reduced viability of SK-BR-3 breast cancer cells – cell-based, 24 h, human, pilot screen (AID 572;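 active means viability at or below 10% of carrier control in both of two separate runs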;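 further: compound exposure lasted between 18 and 24 h rather than exactly 24 h; 100% = carrier-treated control wells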). The following applies: SK-BR-3 viability, CellTiter-Glo luminescence, at 10 µM, stronger effect = lower value. Background: In ATP-based viability assays light output follows the ATP content of the culture.
Assay [4] in a line: HUVEC growth inhibition – cell-based, human, primary screen (AID 575;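 active means viability at or below 30% in both replicate assays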;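 further: 100% = median of untreated cell wells with 0.1% DMSO on each plate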). As to conditions: HUVEC proliferation, CellTiter-Glo luminescence, 72 h; at 10 µM; stronger effect = lower value.
Assay [5] is described as follows: H69AR cell proliferation blockers – human, duplicate replicates, primary screen (AID 580;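 active means viability at or under a set limit in both replicates, limit being median viability minus 3 SD, cut at about 48% in these data, passing the limit was not always enough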;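 further: 100% = mean luminescence of untreated wells and 0% = no signal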). The following applies: H69AR lung tumor cells viability, ATP luminescence, 72 h; at 10 µM; stronger effect = lower value.
Assay [6] can be described thus: MRP1 drug-resistance reversers in H69AR cells – cell-based, doxorubicin co-treatment, pilot screen (AID 601). The following applies: CellTiter-Glo, 72 h, at 10 µM; for differential viability (reversal): stronger effect = higher value.
The nature of assay [7]: yeast transport mutant growth inhibition pilot in 384-well plates, post-Golgi transport modulator project (AID 636; in the data active means inhibition above about 31%). As to conditions: absorbance 615 nm, about 18 h, stronger effect = higher value.
Assay [8] is described as follows: growth suppression of yeast trafficking mutant, preliminary HTS, modulators of trafficking downstream of Golgi apparatus project, 1536-format plate, OD 615 nm (AID 637; in the data active means inhibition above about 30%). The following applies: yeast transport mutant growth, absorbance 615 nm, 18 h; stronger effect = higher value.
Assay [9] is described as follows: S. cerevisiae growth inhibition in permissive medium (OD615), pilot counter-assay for S. cerevisiae lifespan shortening project, permissive growth control (AID 705;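 active means growth inhibition above 25% in both replicates, a cutoff set 3 SD above the mean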). The following applies: OD615, 24 h, at 10 µM, stronger effect = higher value.
Assay [10] in a line: S. cerevisiae growth inhibition in restrictive medium, OD615, pilot screen, restrictive growth control, yeast lifespan reduction project (AID 706;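 active means growth inhibition above a set limit, 3 SD over mean compound inhibition, in both replicates, cut at about 43% in these data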;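 further: modified DeaD lifespan yeast strain shifted to restrictive glucose medium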). The following applies: OD615, 48 h, at 10 µM, stronger effect = higher value.
The nature of assay [11]: doxorubicin toxicity protection in MRP-1 cells – H69AR cells, CellTiter-Glo, duplicate, MRP-1 activator project, pilot screen (AID 807;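 active means viability increase at or above a cutoff of the median across tested compounds plus 3 SD, cut at about 8.5% in these data, passing the limit was not always enough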;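 further: compound pretreatment 18-22 h then 72 h combined with doxorubicin; 0% = doxorubicin alone and 100% = vehicle without doxorubicin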). As to conditions: H69AR viability with doxorubicin, CellTiter-Glo luminescence; at 10 µM; stronger effect = higher value.
Assay [12] can be described thus: viability of HCT116 without oncogenic beta-catenin – human colon tumor cells, pilot screen (AID 823;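 active means cell viability at or below a set limit in both duplicate runs, the limit being the all-compound median minus 4 SD, cut at about 23% in these data, passing the limit was not always enough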;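 further: 0% = wells killed by 20 µM Hyamine and 100% = untreated DMSO cell wells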). The following applies: HCT116 beta-catenin knockout viability, CellTiter-Glo, 60 h; at 10 µM; stronger effect = lower value.
Assay [13] can be described thus: viability of PTEN-null HCT116 cells – cell-based, HCT116 clonal line, CellTiter-Glo, pilot screen (AID 824;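 active means viability at or below 27.92% in each of two runs, the all-compound median minus 4 SD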;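 further: 0% = 20 µM Hyamine control and 100% = vehicle cell control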). As to conditions: HCT116 PTEN-deleted viability, 60 h, at 10 µM, stronger effect = lower value.
Assay [14] in a line: RAM pathway blockade in budding yeast – dse1pr::URA3 reporter, 5-FOA selection, pilot screen (AID 869;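 active means inhibition over a set limit, the all-compound mean plus 3 SD, in both replicate runs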;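 further: 0% = DMSO wells with no growth and 100% = 10 µM 1-NA-PP1 with full growth; RAM network block rescues cells from 5-FOA so hits raise OD615 growth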). As to conditions: S. cerevisiae dse1pr::URA3 5-FOA growth, OD615, 2 d; at 10 µM; stronger effect = higher value; strain carries analog-sensitive mutant Cbk1 kinase.
Assay [15] is described as follows: RAM signaling pathway blockade in yeast – S. cerevisiae, Pdr1DBD-CYC8 efflux-inhibited sensitized strain, primary screen (AID 1298;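 active means RAM network inhibition above 8.4% in each of two replicates, 3 SD over the compound average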;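 further: 0% = DMSO untreated cells without growth and 100% = 10 µM 1-NA-PP1 full growth; higher means more yeast growth rescued from 5-FOA killing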). The following applies: S. cerevisiae cbk1-as DSE1-URA3 strain, 5-FOA growth OD615, 2 d; at 50 µM; stronger effect = higher value.
The mark [16] stands for this setting: H69AR cells + 2 uM doxorubicin, measured here: viability with 2 uM doxorubicin, stronger effect = lower value.
The mark [17] stands for this setting: H69AR cells, compound alone cytotoxicity.

Molecules are shown by their SMILES. Inconclusive results are not listed. The source made the active and inactive calls.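 How the source made its calls, unless noted: active means viability loss from added drug above about 55%, and viability with drug at most 40%, in both replicates (limit read from the data, passing the limit was not always enough); inconclusive means both conditions met in only one replicate; inactive means neither replicate meets both conditions.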

Receptor tyrosine-protein kinase erbB-2 (Homo sapiens), sequence (P04626 whole entry, looked up): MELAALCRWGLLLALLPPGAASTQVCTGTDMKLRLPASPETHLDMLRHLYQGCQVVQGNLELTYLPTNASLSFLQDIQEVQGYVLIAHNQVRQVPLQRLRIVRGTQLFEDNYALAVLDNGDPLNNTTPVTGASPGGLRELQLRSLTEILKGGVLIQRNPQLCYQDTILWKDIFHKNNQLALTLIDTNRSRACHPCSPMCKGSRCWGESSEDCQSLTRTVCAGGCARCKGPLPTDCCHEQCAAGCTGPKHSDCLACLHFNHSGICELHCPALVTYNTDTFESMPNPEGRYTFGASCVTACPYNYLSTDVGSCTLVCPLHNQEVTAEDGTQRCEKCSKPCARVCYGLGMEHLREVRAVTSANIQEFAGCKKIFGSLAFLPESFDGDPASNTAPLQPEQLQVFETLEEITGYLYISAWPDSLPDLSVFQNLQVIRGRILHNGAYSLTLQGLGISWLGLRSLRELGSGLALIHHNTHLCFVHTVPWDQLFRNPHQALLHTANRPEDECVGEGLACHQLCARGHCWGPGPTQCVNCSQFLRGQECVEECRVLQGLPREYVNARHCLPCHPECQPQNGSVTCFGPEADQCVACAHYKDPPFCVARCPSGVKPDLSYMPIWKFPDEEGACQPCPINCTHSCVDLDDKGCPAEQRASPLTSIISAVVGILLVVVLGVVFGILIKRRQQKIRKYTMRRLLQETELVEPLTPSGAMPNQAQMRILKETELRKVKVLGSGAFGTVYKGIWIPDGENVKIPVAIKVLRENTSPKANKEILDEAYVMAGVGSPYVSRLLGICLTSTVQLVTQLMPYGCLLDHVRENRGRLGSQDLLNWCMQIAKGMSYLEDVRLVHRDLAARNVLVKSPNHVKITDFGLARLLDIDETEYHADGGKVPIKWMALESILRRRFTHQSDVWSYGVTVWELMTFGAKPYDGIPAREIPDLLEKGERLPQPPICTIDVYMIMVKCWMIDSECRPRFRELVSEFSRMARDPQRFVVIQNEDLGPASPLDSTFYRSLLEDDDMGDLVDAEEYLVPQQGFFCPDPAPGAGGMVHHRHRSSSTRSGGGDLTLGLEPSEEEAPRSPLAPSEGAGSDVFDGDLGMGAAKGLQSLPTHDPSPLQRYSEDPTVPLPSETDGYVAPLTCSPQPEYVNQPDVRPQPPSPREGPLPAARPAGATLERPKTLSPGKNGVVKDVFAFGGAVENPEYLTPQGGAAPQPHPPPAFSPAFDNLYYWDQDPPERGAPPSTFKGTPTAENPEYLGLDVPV

`COc1ccc(C(=O)NCC(=O)NC2=NCCS2)cc1`: the viability (usually a read-out of living cells in per cent, often relative to untreated cells) in [1] was 100%; in assay [3], 100% (inactive); in assay [4], 120% (inactive); in assay [5], 102% (inactive); in assay [6] (setting [16]) it was 91%; in assay [6] (setting [17]) it was 102%. Besides, the viability in [12] was 102% (inactive); in assay [13], 98.1% (inactive). For the same compound, the Her2 level in [2] is 104% (inactive). Also, the differential viability (reversal) in assay [6] (H69AR cells + 2 uM doxorubicin) is 10.7% (inactive). The inhibition (commonly the change of the read-out against control, counted positive when it falls) in assay [7] is -4.67% (inactive); in assay [8], 0.33% (inactive); in [14], 1.56% (inactive). In addition, the growth inhibition was -1.83% (inactive) in assay [9] and -4.44% (inactive) in assay [10]. In addition, the viability increase in assay [11] was -1.93% (inactive). The RAM network inhibition in assay [15] is 2.03% (inactive).
With `COc1ccc(CNC(=O)c2ccc(CN3CCOCC3)cc2)cc1`, the viability in assay [1] is 116%; in assay [3], 116% (inactive); in assay [4] it was 99.8% (inactive); in assay [5], 92.1% (inactive); in assay [6] (setting [16]), 79.6%; in assay [6] (setting [17]) it was 92.1%. Also, the viability in [12] was 96.4% (inactive); in [13], 105% (inactive). The Her2 level in [2] was 93.5% (inactive). For the same compound, in assay [6] (H69AR cells + 2 uM doxorubicin), the differential viability (reversal) is 12.5% (inactive). The figures for the inhibition in [7], in assay [8] and in assay [14] were -4% (inactive), 4.52% (inactive) and 1.33% (inactive), respectively. Further, the results for the growth inhibition in [9] and in assay [10] were -8.78% (inactive) and -16.6% (inactive), respectively. The viability increase in assay [11] is -0.28% (inactive). In addition, in [15], the RAM network inhibition is 0.16% (inactive).
Regarding `Cn1c(C(=O)NCCCN2CCN(c3ccc(F)cc3)CC2)cc2c(=O)n(C)c3ccccc3c21`, the viability is 81% in [1]; 81% (inactive) in assay [3]; 65.7% (inactive) in assay [4]; 84.1% (inactive) in [5]; 79.8% in assay [6] (setting [16]); 84.1% in assay [6] (setting [17]). Also, the viability in [12] is 67.8% (inactive); in [13] it was 70.1% (inactive). The Her2 level in [2] is 90% (inactive). Also, the differential viability (reversal) in [6] (H69AR cells + 2 uM doxorubicin) was 4.36% (inactive). Also, the inhibition in [7] is -3.07% (inactive); in assay [8], 0% (inactive); in [14], -0.495% (inactive). Moreover, the growth inhibition in assay [9] was -6.23% (inactive); in assay [10], 7.21% (inactive). For the same compound, in [11], the viability increase was -5.3% (inactive). In [15], the RAM network inhibition is 1.71% (inactive).
For `CC(=O)N(c1ccc(Br)cc1)C1C=CS(=O)(=O)C1` (stereo not given), the viability in assay [1] is 100%; in assay [3], 100% (inactive); in assay [4], 87.9% (inactive); in assay [5], 88.8% (inactive); in assay [6] (setting [16]) it was 84.1%; in assay [6] (setting [17]), 88.8%. For the same compound, the viability was 107% (inactive) in assay [12] and 96% (inactive) in assay [13]. The Her2 level in [2] was 96% (inactive). For the same compound, in assay [6] (H69AR cells + 2 uM doxorubicin), the differential viability (reversal) is 4.71% (inactive). The inhibition in assay [7] is -5.33% (inactive); in assay [8] it was 1.5% (inactive); in assay [14] it was 2.17% (inactive). Moreover, the growth inhibition was -6.33% (inactive) in assay [9] and -16.4% (inactive) in assay [10]. In addition, in assay [11], the viability increase is -0.84% (inactive). In addition, the RAM network inhibition in [15] is -0.25% (inactive).
`CC1CCCCC1NC(=O)Cn1ncc2ccccc21` (stereo not given): the viability in [1] is 104%; in assay [3], 104% (inactive); in [4] it was 82.1% (inactive); in assay [5], 90.4% (inactive); in assay [6] (setting [16]) it was 85.4%; in [6] (setting [17]) it was 90.4%. The viability in assay [12] was 98.6% (inactive); in assay [13] it was 95.7% (inactive). For the same compound, the Her2 level in assay [2] is 104% (inactive). Moreover, the differential viability (reversal) in assay [6] (H69AR cells + 2 uM doxorubicin) was 4.98% (inactive). Also, the inhibition is -2.93% (inactive) in assay [7], 0.33% (inactive) in assay [8] and 1.98% (inactive) in [14]. Also, the growth inhibition in assay [9] was -12.1% (inactive); in [10] it was -9.67% (inactive). Besides, the viability increase in assay [11] is -1.21% (inactive). The RAM network inhibition in assay [15] is 0.04% (inactive).
